# Screens: PubChem BioAssay, several laboratories
# MOR-DOR inv ag – inverse agonists of MOR-DOR heterodimerization, primary screen, cell-based, luminescence; Mu-type opioid receptor (Homo sapiens) + Delta-type opioid receptor (Homo sapiens), …; cell-based MOR-DOR heterodimer luminescence, inverse agonism; inhibition, % at 9.3 µM; 0.21% of 340,000 active; in the data active = inhibition above about 22%, passing the limit was not always enough
# HTR5A ag ctr – HTR5A agonists in luminescence cell assay, primary screen, counter-screen for OPRM1-OPRD1 heterodimer agonist project, full-deck HTS | 5-hydroxytryptamine receptor 5A (Homo sapiens), P47898 | cell-based | activation, % at 9.3 µM | 0.61% of 340,000 active | AID 504692, 2011; in the data active = activation mostly above about 9.5%, no sharp cut-off; inactive = mostly below about 7.6%
# Target sequence (P47898 whole entry, looked up): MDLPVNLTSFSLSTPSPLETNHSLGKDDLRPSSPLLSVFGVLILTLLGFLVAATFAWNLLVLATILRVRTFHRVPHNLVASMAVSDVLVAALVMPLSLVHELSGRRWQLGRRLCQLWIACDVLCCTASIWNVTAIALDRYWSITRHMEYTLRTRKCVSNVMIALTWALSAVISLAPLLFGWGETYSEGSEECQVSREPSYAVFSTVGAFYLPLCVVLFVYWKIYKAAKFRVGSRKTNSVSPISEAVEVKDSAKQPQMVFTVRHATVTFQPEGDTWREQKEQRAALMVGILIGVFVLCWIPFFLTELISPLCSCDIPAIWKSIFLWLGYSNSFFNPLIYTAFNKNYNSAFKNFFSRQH
# beta cell repl – inducers of MIN6 beta-cell proliferation, primary screen, ATP luminescence, uHTS. MIN6 cells proliferation, ATPlite luminescence, 48 h; cells starved in 0.2% serum; 100% = growth in 10% serum. proliferation, % at 10 µM. 0.29% of 330,000 active;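 active = compounds whose signal lies at least 3.5 SD above the mean of all wells on their plate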
# p-CIP stab down – p/CIP-EGFP fusion destabilizers, primary screen, fluorescence, F442A cells; Q05BA5; 16 h; decrease of EGFP signal, % at 10 µM; 0.01% of 290,000 active; AID 1984, 2009;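 active = EGFP signal decrease of at least 30% at 10 µM or well 3 SD below plate mean, unless failing retest; inactive = the rest, including hits failing retest or dose response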
# HTR5A inv ag – HTR5A inverse agonists in luminescence cell assay, primary screen, counter-screen for OPRM1-OPRD1 heterodimer inverse agonist project, full-deck HTS; 0.083% of 340,000 active; inhibition, % at 9.3 µM; HTR5A cell line, inverse agonism; AID 504634, 2011; 5-hydroxytryptamine receptor 5A (Homo sapiens), P47898; in the data active = inhibition mostly above about 23%, no sharp cut-off; inactive = mostly below about 18%
# OPRM1-OPRD1 ag – agonists of OPRM1-OPRD1 heterodimerization, primary screen, cell-based, luminescence; cells; activation, % at 9.3 µM; Mu-type opioid receptor (Homo sapiens) + Delta-type opioid receptor (Homo sapiens), …; AID 504326, 2011; 0.3% of 340,000 active; in the data active = activation above about 18%
# OPRM1-D1 inv cf – inverse agonists of MOR-DOR heterodimerization, confirmation, cell-based, luminescence. shares compounds with MOR-DOR inv ag. cells expressing OPRM1/OPRD1 heterodimer. inhibition, % at 9.3 µM. 20% of 580 active. AID 504900, 2011; in the data active = inhibition above about 32%
# HTR5A inv count – HTR5A inverse agonists, counter-screen for OPRM1-OPRD1 inverse agonist project, cell-based, luminescence. HTR5A-expressing cells, inverse agonism. 580 tested, under 10 active. inhibition, % at 9.3 µM. shares compounds with MOR-DOR inv ag; call rule not given here
# Hits are given with their value; n = inactive; x = no result shown. Shown are actives, neighbours in structure and some others; about 1.4% of the full set was active somewhere.
SMILES,MOR-DOR inv ag,HTR5A ag ctr,beta cell repl,p-CIP stab down,HTR5A inv ag,OPRM1-OPRD1 ag,OPRM1-D1 inv cf,HTR5A inv count
Cn1nnc(NC(=S)NC(=O)c2cccc3c(Cl)cccc23)n1,31.4,n,n,n,n,n,n,n
CC[C@]12C(=O)N(C)C[C@H]([C@@H]3C(=O)N(C)C(=O)[C@@H]31)N2C(=O)c1ccc(Cl)c(Cl)c1,n,n,x,x,n,n,x,x
CC[C@]12c3[nH]c4ccc(OC)cc4c3CCN1C(=O)C(CC(=O)NCCc1ccccn1)C[C@@H]2C(=O)N1CCN(C(=O)c2ccco2)CC1 (stereo partly specified),n,n,x,x,n,n,x,x
Cc1cc(C(=O)N/N=C/c2cc(Br)cc([N+](=O)[O-])c2O)c2ccccc2n1,22.0,n,n,n,n,n,n,n
CCOC(=O)c1ccc(-n2c(N)c(C(=O)NCC3CCCO3)sc2=S)cc1 (stereo unspecified),34.0,n,n,n,n,n,n,n
ON1C(c2ccc(Cl)cc2Cl)N(O)[C@H]2CCCC[C@H]21 (stereo partly specified),63,n,n,n,n,n,n,n
NC(=O)C1CCN(c2nc(-c3ccc4ccccc4c3)cs2)CC1,n,n,n,x,n,n,x,x
COc1ccc(CC(=O)OCC(=O)NCc2ccc(C)cc2)cc1OC,n,n,n,x,n,n,x,x
O=C(CN=C1NS(=O)(=O)c2ccccc21)OCC(=O)c1cc(F)ccc1F,29.8,n,n,n,n,n,n,45.7
CCN(C[C@H]1N[C@@](CC)(C(=O)OC)[C@H]2C(=O)N(Cc3ccccc3)C(=O)[C@@H]12)S(=O)(=O)c1ccc(OC(F)(F)F)cc1,n,n,n,x,n,n,x,x
O=C(NC(=S)Nc1ccccc1O)c1cncc(Br)c1,41.2,n,n,x,n,n,n,n
COC(=O)c1c(NC(=O)Cc2cccs2)sc(C)c1C,n,n,n,n,n,n,x,x
Cc1c(C(=O)NC(=S)Nc2cccnc2)cccc1[N+](=O)[O-],34.9,n,n,n,n,n,n,n
Cc1cc(C(=O)OCC(=O)c2ccc(Cl)c([N+](=O)[O-])c2)c2cccc(C)c2n1,34,n,n,n,n,n,n,n
COc1ccc(CNC(=S)Nc2ccc3nc(N4CCN(C)CC4)cc(C)c3c2)cc1,n,n,n,n,n,n,x,x
CCN1C(=O)C(O)(C2COC(C)(C)CC2=O)c2cc(Br)ccc21 (stereo unspecified),56,n,n,n,n,n,n,n
COc1ccc2ccccc2c1CNC(C)c1ccccc1 (stereo unspecified),n,n,n,n,n,n,x,x
Cc1ccc2c(c1)C(=O)C(=O)N2c1ccc(Cl)cc1,58.0,n,n,x,n,n,n,n
Cc1ccc(C)c(S(=O)(=O)N=Nc2c(O)[nH]c3ccccc23)c1,46,n,n,n,n,n,n,n
CNC(=O)c1nnsc1S(=O)(=O)c1ccc(Cl)cc1,32.1,n,n,n,n,n,n,n
CC1CCCC(NC(=O)CSc2nnc(C(F)(F)F)n2C)C1C (stereo unspecified),n,n,n,x,n,n,x,x
COCCN(C(=O)c1ccc2c(c1)S(=O)(=O)N=C1CCCCCN12)c1c(N)n(CC(C)C)c(=O)[nH]c1=O,n,n,x,x,n,n,x,x
O=C(O)CCCCCNC(=O)OCC1c2ccccc2-c2ccccc21,n,n,n,n,n,n,x,x
CC1(c2cccc(Br)c2)NC(=O)N(CC(=O)Nc2ccc3c(c2)OCCO3)C1=O (stereo unspecified),n,n,n,x,n,n,x,x
Cc1nc(-n2[nH]c3c(c2=O)CCCC3)[nH]c(=O)c1Cc1ccccc1,37.3,n,n,n,n,n,n,n
